Measured values from PubChem BioAssay (EPA / NIEHS).
Inconclusive results are not listed. Activity calls are given as the source filed them. The calls were made as follows, unless noted: active = hit-call score of the fitted dose curve at least 0.9, where 1 is the maximum; inconclusive = response in the unintended direction; inactive = score below 0.9.

Assay: CCTE_Mundy_HCI_Cortical_NOG_NeuronCount: CCTE's Neurite Outgrowth Assay in rat cortical cells for Neuron Count, Mundy Lab (AID 2284236);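 also: neurons counted by imaging betaIII-tubulin and Hoechst stained cortical cells; cells exposed to compound for about 48 hours before fixation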
Outline: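 Read-out: neuron number by high-content imaging of betaIII-tubulin (Alexa Fluor-488) and Hoechst-labelled rat primary cortical cells.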

Row | Compound | outcome | AC50
1 | O=C(O)CNCP(=O)(O)O | inactive | 
2 | Cn1nc(C(F)(F)F)c(CS(=O)(=O)C2=NOC(C)(C)C2)c1OC(F)F | inactive | 
3 | CC1(C)C(C=C(Cl)c2ccc(Cl)cc2)C1C(=O)OC(C#N)c1ccc(F)c(Oc2ccccc2)c1 (stereo not drawn) | inactive | 
4 | CCOP(=O)(Oc1cnc(C(C)(C)C)nc1)OC(C)C (stereo not drawn) | inactive | 
5 | CC1(C)[C@H](C=C(Cl)Cl)[C@H]1C(=O)OCc1c(F)c(F)cc(F)c1F |  | 50 µM (active)
6 | CC(=O)[O-].CC(=O)[O-].O.O.O.[Pb+2] | inactive | 
7 | CC1(C)C(C=C(Cl)Cl)C1C(=O)O[C@H](C#N)c1cccc(Oc2ccccc2)c1 (stereo partly drawn) | inactive | 
8 | CCOP(=O)(OCC)OC(Cl)C(Cl)(Cl)Cl (stereo not drawn) | inactive | 
9 | CCOP(=O)(OCC)SCSC(C)(C)C |  | 84.1 µM (active)
10 | CC1(C)[C@@H](C=C(Cl)Cl)[C@@H]1C(=O)O[C@@H](C#N)c1ccc(F)c(Oc2ccccc2)c1 | inactive | 
11 | COP(=O)(OC)SCN1C(=O)c2ccccc2C1=O | inactive | 
12 | CC(=O)[O-].[Tl+] |  | 50 µM (active)

Assay: CCTE_Mundy_HCI_Cortical_NOG_BPCount: CCTE's Neurite Outgrowth Assay in rat cortical cells for Branch Point Count, Mundy Lab (AID 2284237; active = hit-call score of the fitted dose curve at least 0.9, where 1 is the maximum; inactive = score below 0.9;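 as to AC50: branch points counted about two days after chemical exposure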)
Outline: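 Measured 50.33 h after dosing, this morphology endpoint uses rat primary cortical cultures labelled for betaIII-tubulin. Branch points are quantified by high-content imaging, with DMSO as negative control and baseline.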

Row | Compound | AC50 | outcome
13 | C[n+]1ccc(-c2cc[n+](C)cc2)cc1 | 50 µM (active) | 
14 | CCOP(=S)(OCC)SCS(=O)C(C)(C)C (stereo not drawn) |  | inactive
15 | C#CCN(C)[C@H](C)Cc1ccccc1 |  | inactive
16 | Cn1nc(C(F)(F)F)c(CS(=O)(=O)C2=NOC(C)(C)C2)c1OC(F)F | 77.1 µM (active) | 
17 | CC1(C)C(C=C(Cl)c2ccc(Cl)cc2)C1C(=O)OC(C#N)c1ccc(F)c(Oc2ccccc2)c1 (stereo not drawn) | 23.5 µM (active) | 
18 | CCOP(=O)(Oc1cnc(C(C)(C)C)nc1)OC(C)C (stereo not drawn) |  | inactive
19 | CC1(C)[C@H](C=C(Cl)Cl)[C@H]1C(=O)OCc1c(F)c(F)cc(F)c1F | 81.1 µM (active) | 
20 | CC1(C)C(C=C(Cl)Cl)C1C(=O)O[C@H](C#N)c1cccc(Oc2ccccc2)c1 (stereo partly drawn) | 80 µM (active) | 
21 | CCOP(=O)(OCC)OC(Cl)C(Cl)(Cl)Cl (stereo not drawn) |  | inactive
22 | CCOP(=O)(OCC)SCSC(C)(C)C | 62.1 µM (active) | 
23 | CC1(C)[C@@H](C=C(Cl)Cl)[C@@H]1C(=O)O[C@@H](C#N)c1ccc(F)c(Oc2ccccc2)c1 |  | inactive
24 | COP(=O)(OC)SCN1C(=O)c2ccccc2C1=O |  | inactive
25 | CC(=O)[O-].[Tl+] | 50 µM (active) | 

Assay: CCTE_Mundy_HCI_hNP1_Casp3_7: CCTE's Caspase-Glo 3/7 Assay in human neuroprogenitor cells for Apoptosis, Mundy Lab (AID 2284240; active = hit-call score of the fitted dose curve at least 0.9, where 1 is the maximum; inactive = score below 0.9)
Outline: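 Neuroepithelial-lineage stem cells from WA09 embryonic cells were treated with chemicals after 40–44 h of culture. Twenty-four hours later, caspase-3/7 activation was detected luminescently after a 30 min room-temperature reagent step, with DMSO as baseline.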

Row | Compound | outcome | AC50
26 | C[n+]1ccc(-c2cc[n+](C)cc2)cc1 | inactive | 
27 | CCOP(=S)(OCC)SCS(=O)C(C)(C)C (stereo not drawn) | inactive | 
28 | O=C(O)CNCP(=O)(O)O | inactive | 
29 | C#CCN(C)[C@H](C)Cc1ccccc1 | inactive | 
30 | Cn1nc(C(F)(F)F)c(CS(=O)(=O)C2=NOC(C)(C)C2)c1OC(F)F | inactive | 
31 | CC1(C)C(C=C(Cl)c2ccc(Cl)cc2)C1C(=O)OC(C#N)c1ccc(F)c(Oc2ccccc2)c1 (stereo not drawn) | inactive | 
32 | CCOP(=O)(Oc1cnc(C(C)(C)C)nc1)OC(C)C (stereo not drawn) | inactive | 
33 | CC1(C)[C@H](C=C(Cl)Cl)[C@H]1C(=O)OCc1c(F)c(F)cc(F)c1F |  | 26.7 µM (active)
34 | CC(=O)[O-].CC(=O)[O-].O.O.O.[Pb+2] | inactive | 
35 | CC1(C)C(C=C(Cl)Cl)C1C(=O)O[C@H](C#N)c1cccc(Oc2ccccc2)c1 (stereo partly drawn) |  | 29.3 µM (active)
36 | CCOP(=O)(OCC)OC(Cl)C(Cl)(Cl)Cl (stereo not drawn) | inactive | 
37 | CCOP(=O)(OCC)SCSC(C)(C)C | inactive | 
38 | CC1(C)[C@@H](C=C(Cl)Cl)[C@@H]1C(=O)O[C@@H](C#N)c1ccc(F)c(Oc2ccccc2)c1 | inactive | 
39 | COP(=O)(OC)SCN1C(=O)c2ccccc2C1=O | inactive | 
40 | CC(=O)[O-].[Tl+] | inactive | 

Assay: CCTE_Mundy_HCI_hNP1_CellTiter: CCTE's Cell Titer-Glo 2 Assay in human neuroprogenitor cells for Viability, Mundy Lab (AID 2284241);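 as to AC50: a hit is a drop in ATP luminescence versus DMSO meaning reduced viability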
Outline: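 Measures ATP content in human neural progenitors derived from WA09 embryonic cells. Read-out at 26.5 hours after dosing, with DMSO serving as the negative control and baseline.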

Row | Compound | outcome | AC50
41 | C[n+]1ccc(-c2cc[n+](C)cc2)cc1 | inactive | 
42 | CCOP(=S)(OCC)SCS(=O)C(C)(C)C (stereo not drawn) | inactive | 
43 | C#CCN(C)[C@H](C)Cc1ccccc1 | inactive | 
44 | Cn1nc(C(F)(F)F)c(CS(=O)(=O)C2=NOC(C)(C)C2)c1OC(F)F | inactive | 
45 | CCOP(=O)(Oc1cnc(C(C)(C)C)nc1)OC(C)C (stereo not drawn) | inactive | 
46 | CC1(C)[C@H](C=C(Cl)Cl)[C@H]1C(=O)OCc1c(F)c(F)cc(F)c1F |  | 23.2 µM (active)
47 | CC1(C)C(C=C(Cl)Cl)C1C(=O)O[C@H](C#N)c1cccc(Oc2ccccc2)c1 (stereo partly drawn) | inactive | 
48 | CCOP(=O)(OCC)SCSC(C)(C)C | inactive | 
49 | CC1(C)[C@@H](C=C(Cl)Cl)[C@@H]1C(=O)O[C@@H](C#N)c1ccc(F)c(Oc2ccccc2)c1 | inactive | 

Assay: CCTE_Mundy_HCI_Cortical_Synap_Neur_Matur_NeuronCount: CCTE's Synaptogenesis and Neurite Maturation Assay in rat cortical cells for Neuron Count, Mundy Lab (AID 2284242);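 as to AC50: neuron number from Hoechst nuclei and MAP2 staining by high-content imaging; hits reduce neuron count versus DMSO baseline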
Outline: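 Rat primary cortical cells received AraC at DIV 5 to arrest glia, then were dosed with chemicals at DIV 7 through DIV 12. Fixed cells were stained for nuclei, MAP2 and synaptophysin, and neurons were counted by high-content imaging relative to DMSO.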

Row | Compound | AC50 | outcome
50 | C[n+]1ccc(-c2cc[n+](C)cc2)cc1 | 0.763 µM (active) | 
51 | C#CCN(C)[C@H](C)Cc1ccccc1 |  | inactive
52 | Cn1nc(C(F)(F)F)c(CS(=O)(=O)C2=NOC(C)(C)C2)c1OC(F)F | 31.3 µM (active) | 
53 | CC1(C)C(C=C(Cl)c2ccc(Cl)cc2)C1C(=O)OC(C#N)c1ccc(F)c(Oc2ccccc2)c1 (stereo not drawn) |  | inactive
54 | CCOP(=O)(Oc1cnc(C(C)(C)C)nc1)OC(C)C (stereo not drawn) |  | inactive
55 | CC1(C)[C@H](C=C(Cl)Cl)[C@H]1C(=O)OCc1c(F)c(F)cc(F)c1F | 8.94 µM (active) | 
56 | CC1(C)C(C=C(Cl)Cl)C1C(=O)O[C@H](C#N)c1cccc(Oc2ccccc2)c1 (stereo partly drawn) | 10.1 µM (active) | 
57 | CCOP(=O)(OCC)OC(Cl)C(Cl)(Cl)Cl (stereo not drawn) | 9.85 µM (active) | 
58 | CC(=O)[O-].[Tl+] | 15.4 µM (active) | 
